From PubChem
Gal4-VP16 FLuc = Gal4-VP16 reporter inhibition counter-screen. Drosophila S2 Gal4-VP16 UAS-luciferase, luminescence, 20 h. Potency, µM (doses to about 53.6 µM), for the others: at the top dose activity, negative = inhibition, hits mostly inhibitors. hit rate 3.5% among 310,000;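 note: Gal4-VP16 expression switched on by copper sulfate through the metallothionein promoter; % is set by controls: 0 for no effect and ±100 for the full control effect; nearly all actives have a fitted effect of over 50% in size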
KB-3-1 cytotox = KB-3-1 parental cell cytotoxicity. KB-3-1 viability, CellTiter-Glo ATP luminescence, 72 h. Potency, µM (series often up to 46.1 µM), hits mostly cytotoxic. hit rate 1.4% among 400,000. AID 1347075; note: % is set by controls: 0 for no effect and ±100 for the full control effect; nearly all actives have a fitted effect of over 60% in size
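Multi-concentration cytotoxicity screen in KB-3-1 cells grown in DMEM lacking phenol red with 10% FBS. After 72 h at 37 °C with compound, ATP-dependent luminescence was recorded.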
KB-V1 cytotox = kills drug-selected multidrug resistant KB-V1 cells; KB-V1 MDR cells viability, CellTiter-Glo, 72 h; Potency, µM (series often up to 46.1 µM), most hits filed as cytotoxic; hit rate 3.4% among 400,000; note: % is set by controls: 0 for no effect and ±100 for the full control effect; nearly all actives have a fitted effect of over 60% in size
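Cytotoxicity via CellTiter-Glo luminescence after 72 h compound exposure at 37 degrees C. Cells: drug-selected KB-V1 line, DMEM phenol-red free plus 10% FBS. Compounds tested at multiple concentrations; normalized data fitted to concentration-effect curves.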
SW480 rereplic = DNA re-replication induction in SW480 cells; Potency, µM (highest dose often 46.1 µM), for inactives: top-dose re-replication activation, most hits filed as activators; SW480 DNA re-replication, Hoechst DNA content imaging, 48 h; hit rate 1.8% among 340,000; note: % of control where 0% means no effect; nearly all actives have a fitted effect of over 55% in size
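Compounds, transferred as 23 nL by pin tool, were incubated with cells for 48 hr; DNA content per nucleus was then quantified by Hoechst staining and fluorescence plate imaging.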
RORg inh = blocks mouse ROR gamma transcriptional activity. P51450. Potency, µM (titrated, usually from 53.6 µM), for inactives: at the top dose activity change, negative = inhibition, actives largely listed as inhibitors. Drosophila S2 Gal4-RORgamma UAS-luciferase reporter, 20 h. hit rate 5.4% among 310,000. AID 2551; note: % is set by controls: 0 for no effect and ±100 for the full control effect; nearly all actives have a fitted effect of over 60% in size
Target sequence (P51450 whole entry, looked up, the tested form may be a part): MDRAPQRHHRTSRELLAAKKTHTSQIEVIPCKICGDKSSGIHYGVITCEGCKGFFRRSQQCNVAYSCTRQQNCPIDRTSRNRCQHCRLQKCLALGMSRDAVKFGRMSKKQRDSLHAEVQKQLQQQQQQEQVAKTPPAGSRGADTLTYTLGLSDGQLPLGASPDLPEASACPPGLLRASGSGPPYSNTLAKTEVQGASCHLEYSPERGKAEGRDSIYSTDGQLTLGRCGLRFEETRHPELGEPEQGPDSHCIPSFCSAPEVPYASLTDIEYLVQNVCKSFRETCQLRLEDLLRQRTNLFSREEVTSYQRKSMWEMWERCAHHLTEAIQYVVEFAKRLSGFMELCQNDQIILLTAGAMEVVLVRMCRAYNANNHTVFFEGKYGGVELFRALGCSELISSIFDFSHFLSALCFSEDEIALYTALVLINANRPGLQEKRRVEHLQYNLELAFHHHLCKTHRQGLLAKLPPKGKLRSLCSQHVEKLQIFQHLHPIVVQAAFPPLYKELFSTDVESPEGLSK
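Stable Schneider cell line, Gal4 DNA-binding domain fused to ROR gamma, UAS-luciferase. Cmpd 1 hr RT → CuSO4 700 uM final → 20 hr RT → luciferase reagent 10 min → luminescence.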
MCF10A rerep = induces DNA re-replication in MCF 10a normal breast cells | MCF 10A DNA re-replication, Hoechst nuclear intensity, 48 h | Potency, µM (top dose mostly 46.1 µM), inactives show at the top dose activity, positive = re-replication, most hits filed as activators | hit rate 2.9% among 350,000 | AID 624296; note: % of control where 0% means no effect; nearly all actives have a fitted effect of over 50% in size
Numbers without * were called inactive; i = inactive; ? = inconclusive; / = no result shown; ! = not active in a repeat; [ ] = another dose, or the depositor's remark. A selection: hits, their analogues and other compounds. The true share with any hit is near 10%. Calls come from the whole dose curve; as a rule, active = well fitted curve in the direction sought with a large enough effect; inconclusive = small, poorly fitted or top-dose-only effect, or another doubt; inactive = no such curve, though single readings can be large; an effect the other way counts as inactive or inconclusive. Potency is the fitted concentration of half-maximal effect.

SMILES	Gal4-VP16 FLuc	KB-3-1 cytotox	KB-V1 cytotox	SW480 rereplic	RORg inh	MCF10A rerep
O=c1c(-c2cc(F)cc(F)c2)nc2cnc(N3CCNCC3)nc2n1Cc1cccs1	?	/	/	/	2.8µM*	/
Cc1ccc(NC2=CC(=O)C(=O)c3ccccc32)c(C)c1	/	?	?	9%	/	-5%
Cc1ccc(C(=O)O)cc1-c1ccc(/C=C2/NC(=O)N(c3ccccc3)C2=O)o1	12%	i	i	?	?	13µM*
O=C(NCC(c1ccco1)N1CCN(c2ccccc2F)CC1)C(=O)NC1CC1 (centres undefined)	/	i	?	1%	/	?
CCCCn1nc(C(=O)Nc2nc3c(s2)CCCC3)c2ccccc2c1=O	?	i	i	0%	11µM*	14%
COc1ccc(-c2nc(C)c(CCNC(=O)c3ccco3)s2)cc1	/	i	?	/	/	/
CCn1c(N2CCN(C(=O)c3ccco3)CC2)nc2ccccc21	/	i	i	-8%	/	-10%
COC(=O)/C=C1/S/C(=N/NC(=O)c2ccc(OC)cc2)NC1=O	?	i	i	0%	14µM*	1%
O=C(NNc1ncnc2ccccc12)c1cccc(Cl)c1	-28%	i	i	-4%	7.1µM*	0%
O=C(CCN1C(=O)/C(=C/c2ccccc2Cl)SC1=S)Nc1ccccn1	-6%	i	i	0%	-33%	-7%
Cc1ccsc1/C=N\NC(=O)CC(=O)NCc1ccccc1	9%	i	i	1%	1%	6%
C=CCn1c(SCC(=O)NCc2ccco2)nnc1-c1ccc2ccccc2n1	-21%	i	7.3µM*	-2%	-23%	7%
Cc1nc2ccc(S(=O)(=O)NCC(=O)NC(C)c3ccccc3)cc2s1 (centres undefined)	-4%	i	i	-21%	1%	0.65µM*
CC(C)CNC(=S)NC(=O)c1csc([N+](=O)[O-])c1	?	i	i	-2%	?	5%
COc1c(O[C@@H]2O[C@H](CO)[C@@H](O)[C@H](O)[C@H]2O)cc2c(c1OC)-c1ccc(SC)c(=O)cc1C(NC(C)=O)CC2 (some centres undefined)	/	i	i	?	/	-26%
CCCCCCCCCC(=O)NO	-10%	/	/	-11%	27%	2%
COc1ccc(/C=N/NC(N)=S)cc1OC(=O)c1cccc2ccccc12	5µM*	?	?	?	2.5µM*	?
CCOc1ccc(-c2ccc(NS(=O)(=O)c3cc(C)c(C)cc3C)cc2)nn1	/	i	i	/	/	/
COc1ccccc1N1CCN(C(=O)c2cc3c(=O)oc4ccc(C)cc4c3s2)CC1	/	i	i	/	/	/
O=C(NCCc1ccc(Cl)cc1)C1CCC(=O)N1Cc1ccccc1Cl (centres undefined)	0%	i	23µM*	2%	7%	0%
COc1cccc([C@@H]2Oc3ccc(OC)cc3C[C@H]2OC(=O)N[C@H](C)C2CCCCC2)c1	-2%	/	/	/	-12%	/
CC(C)(CC(=O)OCC(=O)Nc1ccc(F)c(Cl)c1)CC1=NS(=O)(=O)c2ccccc2N1	/	i	i	/	/	/
CN(CCc1cn[nH]c1)Cc1nc(C(c2ccccc2)c2ccccc2)no1	?	?	i	-3%	10µM*	13%
Cc1c(Cl)c([N+](=O)[O-])nn1CC(=O)NCc1cccs1	4%	i	18µM*	-14%	2%	-3%
CC1(C)OC(=O)C2=C(C[C@@H](CCc3ccccc3)O[C@@H]2c2ccc(Cl)cc2)O1	/	?	i	/	/	/
SMILES	Gal4-VP16 FLuc	KB-3-1 cytotox	KB-V1 cytotox	SW480 rereplic	RORg inh	MCF10A rerep
C=C(C)COc1ccc(-c2[nH]ncc2Oc2cccc(OC)c2)c(O)c1	?	i	?	?	6.3µM*	?
O=C(/C=C/c1ccccc1)NC(=S)Nc1ccc(N2CCOCC2)c(Cl)c1	?	i	i	?	2.5µM*	8%
CCCC(=O)NC1CCc2cc(OC)c(OC)c(OC)c2-c2ccc(OC)c(=O)cc21 (centres undefined)	/	0.13µM*	2.9µM*	0.0046µM*	/	?
N#Cc1c(N)n(CCOC(=O)c2cccc(Br)c2)c2nc3ccccc3nc12	-9%	i	i	?	27%	?
COCC(=O)Oc1c(Sc2ccc(C)cc2)c(C)nn1C(C)(C)C	/	i	i	/	/	/
COc1cccc(CC(NC(C)=O)C(=O)NC2CCN(C(=O)c3ccc(Cl)cc3)CC2)c1OC (centres undefined)	-4%	i	i	-6%	7%	-3%
